Experimental data: PubChem BioAssay (Tox21)
Where “and” joins values, the source holds several entries; their conditions need not be identical. Equal entries are not always repeated. Results filed as inconclusive are left out. Some compounds were tested as several samples or in several runs, with calls that do not always agree. Calls of active or inactive are those of the source. Unless noted, the call rests on the fitted dose curve; in most records, active means well fitted curve in the direction sought with a large enough effect in the repeat runs; inconclusive means weak or mixed curves; inactive means no such curve, though single readings can be large; an effect the other way counts as inactive or inconclusive.

Columns and labels:
[1] = target: Progesterone receptor (Homo sapiens) (UniProt P06401); experiment: qHTS assay to identify small molecule agonists of the progesterone receptor (PR) signaling pathway (AID 1346784; calls by dose curve; further: nearly all actives have a fitted effect of over 30% in size; further: potency means the concentration at half of the fitted maximal effect)
Sequence of Progesterone receptor (Homo sapiens) (P06401 whole entry, looked up): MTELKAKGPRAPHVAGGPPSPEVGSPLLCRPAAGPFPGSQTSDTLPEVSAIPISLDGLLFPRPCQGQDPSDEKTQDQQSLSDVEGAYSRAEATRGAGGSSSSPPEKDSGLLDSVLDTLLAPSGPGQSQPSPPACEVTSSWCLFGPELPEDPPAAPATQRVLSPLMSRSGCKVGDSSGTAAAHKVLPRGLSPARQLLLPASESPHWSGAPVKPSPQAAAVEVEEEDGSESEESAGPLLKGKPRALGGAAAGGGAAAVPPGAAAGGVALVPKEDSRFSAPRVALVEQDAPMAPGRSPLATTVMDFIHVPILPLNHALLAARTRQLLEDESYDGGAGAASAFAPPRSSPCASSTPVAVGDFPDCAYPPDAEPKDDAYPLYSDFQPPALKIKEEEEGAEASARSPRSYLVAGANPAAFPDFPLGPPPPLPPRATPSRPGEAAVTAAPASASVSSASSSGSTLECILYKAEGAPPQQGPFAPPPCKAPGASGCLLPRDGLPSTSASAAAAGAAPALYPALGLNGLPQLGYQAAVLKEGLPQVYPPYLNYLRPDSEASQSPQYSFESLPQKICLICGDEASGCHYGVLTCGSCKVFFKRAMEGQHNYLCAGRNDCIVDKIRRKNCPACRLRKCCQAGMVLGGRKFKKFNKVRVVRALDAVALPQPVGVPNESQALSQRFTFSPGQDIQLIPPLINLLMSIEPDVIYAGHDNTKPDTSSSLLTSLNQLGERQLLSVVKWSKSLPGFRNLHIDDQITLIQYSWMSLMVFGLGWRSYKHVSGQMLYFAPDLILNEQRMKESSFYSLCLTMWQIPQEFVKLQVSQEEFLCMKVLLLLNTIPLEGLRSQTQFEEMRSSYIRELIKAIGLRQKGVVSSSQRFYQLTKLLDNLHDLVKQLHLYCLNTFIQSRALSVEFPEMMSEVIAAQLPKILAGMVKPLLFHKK
Method in brief: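 The screen uses PR-UAS-bla HEK 293T cells in charcoal-stripped serum (2%). Compounds are applied for 16 hr at 37C after a 6 hr pre-incubation, and reporter activity is detected with a FRET beta-lactamase substrate after 2 hr at room temperature.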

[2] = qHTS assay to identify small molecule agonists of the TGF-beta/Smad signaling pathway - cell viability counter screen (AID 1346829); further: nearly all actives have a fitted effect of over 45% in size; further: potency means the concentration at half of the fitted maximal effect
Method in brief: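 CellTiter-Glo luminescence readout; SBE-bla HEK 293T cells, overnight plating, compound 5 hr at 37 C/5% CO2, then bla substrate 2 hr RT, then CellTiter-Glo 30 min RT.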

[3] = target: Thyrotropin-releasing hormone receptor (Homo sapiens) (UniProt P34981); experiment: qHTS assay to identify small molecule antagonists of the thyrotropin-releasing hormone receptor (TRHR) signaling pathway (AID 1346877; active means well fitted inhibition curve with a large enough effect in the repeat runs, not every such curve was filed as active; further: series mostly up to about 51 µM)
Sequence of Thyrotropin-releasing hormone receptor (Homo sapiens) (P34981 whole entry, looked up): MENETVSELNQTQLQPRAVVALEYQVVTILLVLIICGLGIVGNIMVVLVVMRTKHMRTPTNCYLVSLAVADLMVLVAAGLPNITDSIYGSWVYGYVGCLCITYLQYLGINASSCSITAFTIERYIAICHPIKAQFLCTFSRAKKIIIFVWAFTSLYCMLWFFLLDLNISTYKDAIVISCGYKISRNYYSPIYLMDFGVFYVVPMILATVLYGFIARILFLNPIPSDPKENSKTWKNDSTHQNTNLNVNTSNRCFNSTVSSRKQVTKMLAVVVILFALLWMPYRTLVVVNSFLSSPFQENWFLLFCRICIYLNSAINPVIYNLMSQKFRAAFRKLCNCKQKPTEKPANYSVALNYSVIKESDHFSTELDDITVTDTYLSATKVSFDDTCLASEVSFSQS
Method in brief: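 TRHR-expressing HEK293 cells loaded with calcium dye for 2 h at 37 C; compounds pre-incubated 5 min at room temperature before TRH challenge at 1 nM final. Intracellular calcium fluorescence read kinetically for 3 min; 15 concentrations in triplicate.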

[4] = target: Thyrotropin-releasing hormone receptor (Homo sapiens) (UniProt P34981); experiment: qHTS assay to identify small molecule agonists of the thyrotropin-releasing hormone receptor (TRHR) signaling pathway (AID 1346891; calls by dose curve; further: series mostly up to about 58 µM)
Method in brief: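 Kinetic fluorescence (3 min, 1 s intervals) reported intracellular calcium after compound transfer onto TRHR-Hek293 cells pre-loaded with dye for 2 h at 37 °C.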

[5] = Human pregnane X receptor (PXR) small molecule agonists, qHTS cell viability counter screen (AID 1346977); further: nearly all actives have a fitted effect of over 50% in size; further: potency means the concentration at half of the fitted maximal effect
Method in brief: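 HepG2 cells stably carrying the PXR-Luc reporter are cultured with 5% charcoal-stripped FBS and treated with compounds for 24hr. CellTiter-Fluor is added at 23hr and fluorescence is read after 1hr.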

[6] = Caspase-3/7 induction in CHO-K1 cells by small molecules, qHTS cell viability counter screen (AID 1346979); further: nearly all actives have a fitted effect of over 35% in size; further: potency means the concentration at half of the fitted maximal effect
Method in brief: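 Seeding: 1,500 CHO-K1 cells/well. Rest: 5hr, 37C. Treatment: compounds in DMSO, 16hr. Read: CellTiter-Fluor, 1hr, fluorescence.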

[7] = target: Nuclear receptor subfamily 1 group I member 2 (Homo sapiens) (UniProt O75469); experiment: Human pregnane X receptor (PXR) small molecule agonists, qHTS assay (AID 1346982); further: nearly all actives have a fitted effect of over 35% in size; further: potency means the concentration at half of the fitted maximal effect
Sequence of Nuclear receptor subfamily 1 group I member 2 (Homo sapiens) (O75469 whole entry, looked up): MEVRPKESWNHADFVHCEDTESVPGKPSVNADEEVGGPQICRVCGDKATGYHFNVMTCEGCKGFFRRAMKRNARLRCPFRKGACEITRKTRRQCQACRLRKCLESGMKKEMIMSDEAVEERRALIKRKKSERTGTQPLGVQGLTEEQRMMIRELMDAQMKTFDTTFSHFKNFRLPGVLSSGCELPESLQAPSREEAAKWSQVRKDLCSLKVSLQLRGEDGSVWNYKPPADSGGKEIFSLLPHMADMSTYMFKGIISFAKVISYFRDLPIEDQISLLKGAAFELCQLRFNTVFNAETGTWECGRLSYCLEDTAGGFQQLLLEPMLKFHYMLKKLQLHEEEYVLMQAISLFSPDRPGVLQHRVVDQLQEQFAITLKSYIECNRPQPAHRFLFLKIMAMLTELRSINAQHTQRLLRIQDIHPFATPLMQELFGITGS
Method in brief: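 PXR-Luc HepG2 reporter cells (CYP3A4-driven luciferase) in 5% charcoal-stripped FBS medium, plated 5 h before compound addition, then treated 24 h at 37C. Luciferase read by ONE-Glo luminescence after 30 min at room temperature.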

[8] = target: Cytochrome P450 2D6 (Homo sapiens) (UniProt P10635); experiment: Cytochrome P450 Family 2 Subfamily D Member 6 (CYP2D6) small molecule antagonists: luciferase reporter qHTS assay (AID 1671196); further: nearly all actives have a fitted effect of over 50% in size; further: potency means the concentration at half of the fitted maximal effect
Sequence of Cytochrome P450 2D6 (Homo sapiens) (P10635 whole entry, looked up): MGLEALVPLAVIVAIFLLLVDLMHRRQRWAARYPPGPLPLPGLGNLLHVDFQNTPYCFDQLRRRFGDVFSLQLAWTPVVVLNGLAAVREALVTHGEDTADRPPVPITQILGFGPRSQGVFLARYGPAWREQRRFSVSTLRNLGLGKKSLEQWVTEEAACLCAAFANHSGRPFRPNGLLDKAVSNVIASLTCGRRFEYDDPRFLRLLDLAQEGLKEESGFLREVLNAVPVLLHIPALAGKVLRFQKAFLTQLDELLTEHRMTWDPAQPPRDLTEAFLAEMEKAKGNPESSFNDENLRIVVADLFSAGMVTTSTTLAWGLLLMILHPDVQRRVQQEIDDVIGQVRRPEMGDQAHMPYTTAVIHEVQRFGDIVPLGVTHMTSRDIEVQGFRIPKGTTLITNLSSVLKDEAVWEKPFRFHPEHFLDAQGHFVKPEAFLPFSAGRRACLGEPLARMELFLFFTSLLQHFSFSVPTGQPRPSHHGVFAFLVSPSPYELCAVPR
Method in brief: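 Cell-free P450-Glo system: CYP2D6 with proluciferin substrate was pre-incubated with compound for 10 min, then reacted with NADPH regeneration for 1 h at room temperature. Luciferin product was detected after 20 min, and data were reported as relative luminescence units.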

[9] = target: Cytochrome P450 2C19 (Homo sapiens) (UniProt P33261); experiment: Cytochrome P450 Family 2 Subfamily C Member 19 (CYP2C19) small molecule antagonists: luciferase reporter qHTS assay (AID 1671197); further: nearly all actives have a fitted effect of over 65% in size; further: potency means the concentration at half of the fitted maximal effect
Sequence of Cytochrome P450 2C19 (Homo sapiens) (P33261 whole entry, looked up): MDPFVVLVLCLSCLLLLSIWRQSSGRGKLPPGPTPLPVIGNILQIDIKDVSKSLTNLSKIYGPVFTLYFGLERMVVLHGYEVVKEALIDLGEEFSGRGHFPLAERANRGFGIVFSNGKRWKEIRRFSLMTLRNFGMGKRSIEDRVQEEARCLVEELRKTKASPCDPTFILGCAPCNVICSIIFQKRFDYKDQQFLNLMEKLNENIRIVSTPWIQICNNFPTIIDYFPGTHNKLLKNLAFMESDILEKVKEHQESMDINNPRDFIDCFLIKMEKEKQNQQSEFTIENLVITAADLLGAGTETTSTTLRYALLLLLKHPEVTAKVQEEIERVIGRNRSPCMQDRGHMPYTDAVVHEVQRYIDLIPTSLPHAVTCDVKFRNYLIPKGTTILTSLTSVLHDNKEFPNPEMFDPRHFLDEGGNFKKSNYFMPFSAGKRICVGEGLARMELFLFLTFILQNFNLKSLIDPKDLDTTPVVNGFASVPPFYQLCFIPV
Method in brief: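 Enzyme-substrate mix with proluciferin substrate (P450-Glo CYP2C19 system) preincubated with compounds 10 min at room temperature; NADPH regeneration solution added, 37C for 1 h; detection reagent stops reaction, luminescence read after 20 min. Ketoconazole positive control.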

[10] = qHTS assay to identify small molecule antagonists of the TGF-beta/Smad signaling pathway - cell viability counter screen (AID 1346824); further: nearly all actives have a fitted effect of over 50% in size; further: potency means the concentration at half of the fitted maximal effect
Method in brief: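 SBE-bla HEK 293T cells, incubated overnight, then compound plus 0.25 ng/mL TGF-beta1 (stock added) for 5 hr at 37 C. Viability was read in the same wells by CellTiter-Glo luminescence after 30 min at room temperature.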

[11] = qHTS assay to identify small molecule agonists of the TGF-beta/Smad signaling pathway (AID 1346859; active means well fitted activation curve with a large enough effect in the signal ratio in the repeat runs, not every such curve was filed as active; the % refers to the signal ratio; further: potency means the concentration at half of the fitted maximal effect; on activation: series mostly up to about 77 µM)
Method in brief: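 Dual-wavelength fluorescence (460/530 nm emission) quantified beta-lactamase expression under the Smad binding element in HEK 293T cells following 5 hr compound treatment at 37 C.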

[12] = Caspase-3/7 induction in HepG2 cells by small molecules, qHTS assay (AID 1346978); further: nearly all actives have a fitted effect of over 15% in size; further: potency means the concentration at half of the fitted maximal effect
Method in brief: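 Wild-type HepG2 cells, 2,000/well, settled 5 hr at 37 C and 5% CO2, then compound-treated for 17 hr; caspase-3/7 activity read by luminescent Caspase-Glo 3/7 after 30 min at room temperature.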

[13] = Caspase-3/7 induction in CHO-K1 cells by small molecules, qHTS assay (AID 1346980); further: nearly all actives have a fitted effect of over 15% in size; further: potency means the concentration at half of the fitted maximal effect
Method in brief: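 Wild-type CHO-K1 cells exposed to compounds for 17hr at 37 C, 5% CO2. Caspase-3/7 activity then measured by Caspase-Glo 3/7 luminescence after 30min at room temperature.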

[14] = Caspase-3/7 induction in HepG2 cells by small molecules, qHTS cell viability counter screen (AID 1346981); further: nearly all actives have a fitted effect of over 30% in size; further: potency means the concentration at half of the fitted maximal effect
Method in brief: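 Wild-type HepG2 cells, 2,000/well, settled 5 hr at 37 C, 5% CO2 before compound addition. Viability read by CellTiter-Fluor fluorescence, reagent added after 16 hr compound exposure, then 1 hr at 37C, in the same wells as the caspase read.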

[15] = target: Progesterone receptor (Homo sapiens) (UniProt P06401); experiment: qHTS assay to identify small molecule antagonists of the progesterone receptor (PR) signaling pathway (AID 1346795; active means well fitted inhibition curve with a large enough effect in the signal ratio in the repeat runs, not every such curve was filed as active; the % refers to the signal ratio; further: potency means the concentration at half of the fitted maximal effect)
Method in brief: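 After 6 hr plating at 37C in 2% stripped-serum medium, PR-UAS-bla HEK293T cells got compounds, then 1 nM R5020. Sixteen hours later, LiveBLAzer substrate was applied for 2 hr at room temperature and fluorescence was recorded.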

[16] = qHTS assay to identify small molecule antagonists of the progesterone receptor (PR) signaling pathway - cell viability counter screen (AID 1346798); further: nearly all actives have a fitted effect of over 50% in size; further: potency means the concentration at half of the fitted maximal effect
Method in brief: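 Viability was determined by ATP-based luminescence (CellTiter-Glo) in PR-UAS-bla HEK293T cells cultured in 2% charcoal-stripped serum and incubated 16 hr with compounds under R5020 stimulation.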

[17] = qHTS assay to identify small molecule agonists of the progesterone receptor (PR) signaling pathway - cell viability counter screen (AID 1346799; calls by dose curve; further: nearly all actives have a fitted effect of over 45% in size; further: potency means the concentration at half of the fitted maximal effect)
Method in brief: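 Viability was scored by ATP luminescence (CellTiter-Glo, 30 min, room temperature) in the same wells used for the reporter readout, after 16 hr compound exposure of PR-UAS-bla HEK293T cells.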

[18] = target: Nuclear receptor subfamily 1 group I member 2 (Rattus norvegicus) (UniProt Q9R1A7); experiment: Rat pregnane X receptor (rPXR) activation by small molecules, qHTS assay (AID 1346983); conditions: rPXR luciferase reporter cells, One-Glo luminescence, 24 h; max activation: stronger effect = higher value; further: nearly all actives have a fitted effect of over 20% in size; further: potency means the concentration at half of the fitted maximal effect
Sequence of Nuclear receptor subfamily 1 group I member 2 (Rattus norvegicus) (Q9R1A7 whole entry, looked up): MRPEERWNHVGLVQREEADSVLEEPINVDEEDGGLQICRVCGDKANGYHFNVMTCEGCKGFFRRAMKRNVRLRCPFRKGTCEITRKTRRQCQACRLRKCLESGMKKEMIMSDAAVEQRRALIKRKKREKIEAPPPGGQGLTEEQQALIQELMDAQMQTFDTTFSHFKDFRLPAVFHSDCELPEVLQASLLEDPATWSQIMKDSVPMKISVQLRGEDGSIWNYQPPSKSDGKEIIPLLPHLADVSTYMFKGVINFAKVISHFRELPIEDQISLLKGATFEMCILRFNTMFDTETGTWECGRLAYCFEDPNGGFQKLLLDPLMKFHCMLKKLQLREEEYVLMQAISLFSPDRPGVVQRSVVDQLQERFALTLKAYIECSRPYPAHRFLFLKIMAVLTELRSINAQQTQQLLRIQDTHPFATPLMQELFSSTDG
Method in brief: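 Cell-based rPXR activation assay: rPXR cells, 2,000 per well, rested 5hr at 37 C, then exposed to compounds in DMSO for 24 hr at 37 C. Luciferase activity read by One-Glo luminescence after 30 min at room temperature.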

[19] = target: Nuclear receptor subfamily 1 group I member 2 (Homo sapiens) (UniProt O75469); experiment: CYP3A4 induction through human pregnane X receptor (PXR) by small molecules, qHTS assay (AID 1346984); further: nearly all actives have a fitted effect of over 40% in size
Method in brief: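 DPX-2 HepG2 cells carrying a PXR response element and CYP3A4-promoter luciferase construct, treated with compounds 24 hr at 37C. Then P450-Glo CYP3A4 Luciferin-IPA substrate (3uM final) for 3 hr at 37C, One-Glo added, luminescence read.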

[20] = target: Nuclear receptor subfamily 1 group I member 2 (Homo sapiens) (UniProt O75469); experiment: Human pregnane X receptor (PXR) activation by small molecules, qHTS assay (AID 1346985); further: nearly all actives have a fitted effect of over 40% in size; further: potency means the concentration at half of the fitted maximal effect
Method in brief: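 DPX-2 cells (HepG2 co-transfected with a PXR response element and a CYP3A4-promoter luciferase construct) were seeded at 2,000 per well, rested 5 hr at 37C, then exposed to DMSO-dissolved compounds for 24 hr. Activation was read as luciferase luminescence.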
On the % scale 0 is the no-effect control and ±100 the full control effect.

CC1(C)CCC(C)(C)c2cc(C(=O)Nc3ccc(C(=O)O)cc3)ccc21
active: Potency [6] 48.6 µM
inactive: Potency [1] | Potency [2] | Potency [3] | Potency [4] | Potency [5] | Potency [7] | Potency [8] | Potency [9]

Cc1ccc2oc(CN(Cc3ccccc3)C(=O)Nc3c(F)cc(F)cc3F)c(-c3ccc(Cl)cc3)c2c1
inactive: Potency [1] | Potency [10] | Potency [2] | Potency [11] | Potency [3] | Potency [4] | Potency [5] | Potency [12] | Potency [13] | Potency [14]
active: Potency [7] 3.74 µM | Potency [8] 0.194 µM | Potency [9] 10.9 µM

CCCCCCCCCCCC(=O)NCCCN(C)C
active: Potency [15] 61.1 µM | Potency [16] 54.5 µM | Potency [17] 30.6 µM | Potency [10] 49 µM | Potency [2] 54.9 µM | Potency [6] 54.5 µM | Potency [7] 24.3 µM | Potency [8] 12.6 µM | Potency [9] 20 µM
inactive: Potency [11] | Potency [3] | Potency [4]

CCCCCCCCCCn1cc[n+](CCCCCCCCCC)c1C
inactive: Potency [1] | Potency [11] | Potency [3]
active: Potency [10] 24.6 µM | Potency [2] 21.9 µM | Potency [5] 19.4 µM | Potency [12] 48.6 µM | Potency [14] 68.7 µM | Potency [7] 7.7 µM | Potency [8] 1.26 µM | Potency [9] 35.6 µM

Nc1c2ccccc2nc2ccccc12
inactive: Potency [10] | Potency [2] | Potency [14] | Potency [9]
active: Potency [1] 4.79 µM | Potency [11] 23.9 µM | Potency [12] 21.4 µM and 11.9 µM | Potency [13] 12 µM | Potency [8] 700 nM and 11 µM

Cc1cc(C2CCCCC2)n(O)c(=O)c1
active: Potency [15] 3.35 µM | Potency [6] 23.7 µM
inactive: Potency [16] | Potency [17] | Potency [10] | Potency [2] | Potency [11] | Potency [12] | Potency [13] | Potency [14] | max activation [18] -2.39% | Potency [19] | Potency [20] | Potency [8] | Potency [9]

CC(C)C(C)(C)C(C)(C)C(C)(C)S
active: Potency [7] 27.3 µM | Potency [8] 39.9 µM | Potency [9] 39.9 µM
inactive: Potency [1] | Potency [10] | Potency [2] | Potency [11] | Potency [3] | Potency [4] | Potency [5] | Potency [12] | Potency [13]

CCCC/C=C/CCCCO
inactive: Potency [15] | Potency [16] | Potency [10] | Potency [2] | Potency [11] | Potency [3] | Potency [4] | Potency [5] | Potency [12] | Potency [13] | Potency [14] | Potency [8] | Potency [9]

CC(C)n1nc(-c2cc3cc(O)ccc3[nH]2)c2c(N)ncnc21
active: Potency [12] 29.8 µM | Potency [7] 3.76 µM | Potency [8] 30.9 µM | Potency [9] 0.49 µM
inactive: Potency [1] | Potency [17] | Potency [10] | Potency [2] | Potency [3]

CC(C)OC(=O)c1cc2c(OCC(O)CNC(C)(C)C)cccc2[nH]1 (centres undefined)
inactive: Potency [1] | Potency [10] | Potency [2] | Potency [11] | Potency [3] | Potency [12] | Potency [6] | Potency [13] | Potency [14]
active: Potency [8] 13.8 µM

CCc1cc(Cc2cc(CC)c(N)c(CC)c2)cc(CC)c1N
active: Potency [16] 68.6 µM | Potency [17] 54.5 µM | Potency [5] 27.3 µM | Potency [6] 27.3 µM | Potency [8] 25.2 µM | Potency [9] 0.71 µM
inactive: Potency [10] | Potency [2] | Potency [11] | Potency [3] | Potency [12] | Potency [13]

OCc1c[nH]c2ccccc12
inactive: Potency [10] | Potency [3] | Potency [4] | Potency [12] | Potency [13]
active: Potency [15] 25.8 µM | Potency [6] 64.8 µM | Potency [7] 24.3 µM | Potency [9] 2.52 µM

Clc1ccccc1C(c1ccccc1)(c1ccccc1)n1ccnc1
active: Potency [15] 9.44 µM | Potency [16] 5.45 µM and 29.8 µM | Potency [5] 17.2 µM | Potency [6] 8.63 µM and 7.5 µM | Potency [14] 48.6 µM | Potency [7] 770 nM and 11.9 µM | Potency [18] 3.98 µM | Potency [20] 3.98 µM | Potency [8] 39.9 µM | Potency [9] 3.99 µM and 2.45 µM
34.7 µM (active) and inactive: Potency [2]
inactive: Potency [3] | Potency [4] | Potency [12] | Potency [13] | Potency [19]

CCN(CCC#N)c1ccc(N=Nc2c(Cl)cc([N+](=O)[O-])cc2Cl)cc1
active: Potency [6] 48.6 µM
inactive: Potency [16] | Potency [17] | Potency [10] | Potency [2] | Potency [11] | Potency [3] | Potency [12] | Potency [13] | Potency [8] | Potency [9]

COc1cccc2c1C(=O)c1c(O)c3c(c(O)c1C2=O)C[C@@](O)(C(=O)CO)C[C@@H]3O[C@H]1C[C@H](N)[C@H](O[C@@H]2CCCCO2)[C@H](C)O1
inactive: Potency [16] | Potency [17] | Potency [10] | Potency [2] | Potency [11] | Potency [3] | Potency [13] | Potency [7] | Potency [19]
active: Potency [5] 1.68 µM | Potency [12] 2.37 µM | Potency [6] 6.68 µM | Potency [14] 8.41 µM

C=C(C)C(=O)OCC(O)COc1ccc(C(C)(C)c2ccc(OCC(O)COC(=O)C(=C)C)cc2)cc1 (centres undefined)
inactive: Potency [11] | Potency [3] | Potency [4] | Potency [5] | Potency [12] | Potency [13]
active: Potency [15] 61.1 µM | Potency [7] 27.3 µM | Potency [8] 39.9 µM | Potency [9] 7.1 µM
